This note sets out measurements from PubChem BioAssay AID577 (University of Pittsburgh Molecular Library Screening Center, 2007).

Out of some 65,000 compounds screened, about 120 (0.18%) were called active. Shown is part of a subset that was picked to be rich in actives. Unmarked numbers belong to inactive results. No stated cut-off is given here; in the data, active means z-score below about -3; inactive means the rest.

This assay deals with Genome polyprotein (West Nile virus) (UniProt P06935). Put plainly: inhibitors of WNV NS2B-NS3 protease, primary screen, biochemical, fluorogenic substrate (AID 577). The following applies: fluorogenic substrate Ex360/Em465, active compounds read low.
Genome polyprotein (West Nile virus), sequence (P06935 1371-1501 limits assumed): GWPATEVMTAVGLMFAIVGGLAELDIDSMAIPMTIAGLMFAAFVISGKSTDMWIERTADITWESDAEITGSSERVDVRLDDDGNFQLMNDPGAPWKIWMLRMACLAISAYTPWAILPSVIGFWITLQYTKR
Genome polyprotein (West Nile virus), sequence (P06935 1502-1679 limits assumed): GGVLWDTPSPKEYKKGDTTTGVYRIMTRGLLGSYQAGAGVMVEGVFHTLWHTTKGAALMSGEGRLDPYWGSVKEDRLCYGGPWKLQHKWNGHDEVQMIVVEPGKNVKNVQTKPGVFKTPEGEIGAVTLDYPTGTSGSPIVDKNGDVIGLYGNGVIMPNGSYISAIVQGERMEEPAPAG
Consider `CC(=O)C1=C(O)C(=O)N(c2ccc(S(N)(=O)=O)cc2)C1c1ccccc1F` (stereo unspecified), for which the z-score is -0.26.
To `CCOc1ccc(-c2nnc(-c3ccco3)o2)cc1` belongs -0.08; to `O=C(NC1CCCCC1)N1CCc2[nH]c3ccccc3c2C1`, 0.65; to `CCCS(=O)(=O)N1CCCC(C(=O)N2CCN(c3ccccc3)CC2)C1` (stereo unspecified), 0.81.
Under `CCOc1ccc(NC(=O)Nc2cc(C)on2)cc1` stands 0.95.
To `Cn1c(=O)cc(OCCCC(=O)N2CCN(Cc3ccc4c(c3)OCO4)CC2)c2ccccc21` belongs -0.06; to `COCCN1Cc2cccc(C(=O)Nc3ccccc3OC)c2C1=O`, -0.41; to `O=C1CSC(c2cccc(F)c2)N1c1ccccc1F` (stereo unspecified), -0.93.
Turning to `O=C(CN1C(=O)COc2ccccc21)Nc1ccc(F)cc1`, the z-score was 1.4.
Regarding `CCCn1c(=O)c2[nH]c(C3CCCC3)nc2n(CCC)c1=O`, the z-score is 0.05.
To `CCCOc1ccc(NC(=O)C2CCCNC2=O)cc1` (stereo unspecified) belongs 0.11.
Under `CCOc1ccc(OCC)c(NC(=O)CSc2nnc(Cn3cnc4ccccc43)n2C)c1` stands 1.68; under `CCC(C)(NC(=O)c1ccccn1)C(=O)NC1CCCCC1` (stereo unspecified), 0.53; under `O=C(CC1OC(=O)c2ccccc21)NC1CCCCC1` (stereo unspecified), -0.53.
Under `COc1ccccc1N=C1SC(C)CN1C(=O)C1CCC1` (stereo unspecified) stands -0.3; under `NS(=O)(=O)c1cc2c(cc1Cl)NC(C(Cl)Cl)NS2(=O)=O` (stereo unspecified), 1.86.
For the compound `CC(C)c1ccc(NS(=O)(=O)c2cn(C)c(=O)n(C)c2=O)cc1`, the z-score is -1.04.
Under `O=C(Nc1cccc(Cl)c1)OCc1ccccn1` stands 0.46; under `CSCCC(NC(=O)C1CCC(C)CC1)C(=O)NCc1ccco1` (stereo unspecified), 0.29.
Regarding `COc1ccc(-c2cn3ccsc3n2)cc1`, the z-score is -7.48 (active).
To `O=C(O)C1CCN1C1CCCCC1` (stereo unspecified) belongs -0.3; to `CCCN(CCC)CCNC(=O)c1cc2c(C)nc3ccccc3c2o1`, 0.99.
On to `CNC(=O)n1ccc(C(=O)N2CCCCC2)n1`, for which the z-score was 1.25.
With `Oc1ccc(Cl)cc1/C=N/c1nc2ccccc2[nH]1`, the z-score was -0.26.
Turning to `Cc1ccc(S(=O)(=O)n2nc(OC(=O)C(C)(C)C)cc2N)cc1`, the z-score is 0.18.
Under `CC(=O)N1C(=O)C2(Nc3ccccc3N2)c2ccccc21` stands -0.34; under `CC1Cc2ccccc2N1C(=O)CSc1nc2ccccc2o1` (stereo unspecified), -0.42; under `c1ccc(CCC2=NCCn3cccc32)cc1`, -0.03.
To `CC1CSc2nnc(CCc3ccccc3)n21` (stereo unspecified) belongs -0.75; to `CC(C)(C)c1ccc(C(=O)NCCC(=O)NCc2ccco2)cc1`, 0.25.
For the compound `O=C(NCc1ccco1)C1CCCN(S(=O)(=O)c2cnc[nH]2)C1` (stereo unspecified), the z-score was 0.15.
On to `O=C(NCc1cccnc1)c1ccc(CS(=O)(=O)c2ccc(Br)cc2)o1`, for which the z-score is -0.48.
To `C=CCOc1ccc(/C=N/n2cncn2)cc1OC` belongs 1.7; to `O=C(Nc1ccon1)c1sc2ccccc2c1Cl`, 1.15.
To `O=C(CC1(O)C(=O)N(CN2CCOCC2)c2ccccc21)c1ccccc1` (stereo unspecified) belongs 2.57; to `O=C(c1ccccc1)c1cccn1CC(=O)N1CCN(c2ccc(F)cc2)CC1`, -1.05; to `COc1ccc(CCN=C2SCC(=O)N2C)cc1OC`, -0.84.
To `Cn1cccc1Cc1nnc(SCC(=O)NCCc2ccccc2)n1-c1ccc(F)cc1` belongs -0.68; to `C=CCn1c(COc2cccc3cccnc23)nnc1SCC(=O)OC`, -1.04; to `Cc1nn(Cc2ccccc2)c(Cl)c1C(=O)OC1CCOC1=O` (stereo unspecified), 0.09.
On to `Cc1ccc(NC(=O)C2CCCN(S(=O)(=O)c3c(C)noc3C)C2)c(C)c1` (stereo unspecified), for which the z-score is -1.04.
On to `CCOC(=O)c1sc(=S)n2c1[nH]c(=O)c1ccc(C(=O)OC)cc12`, for which the z-score was 0.38.
Consider `O=C(Nc1nnc(-c2ccc(Cl)cc2)o1)c1ccccc1Br`, for which the z-score was 2.56.
Consider `Cc1c(C(=O)NCC2CCCO2)sc2nc(-c3ccccc3)cn12` (stereo unspecified), for which the z-score is 0.86.
Consider `O=C(CC1N=C2c3ccccc3N=C(SCc3ccccc3Cl)N2C1=O)NCc1ccco1` (stereo unspecified), for which the z-score is 1.46.
For the compound `CC(=O)N1CC2(C)CN(C(C)=O)CC(C)(C1)C2=O`, the z-score was -0.17.
In the case of `CC(NC(=O)CN1CCN(Cc2ccc(Cl)cc2)C1=O)c1ccc2c(c1)OCCO2` (stereo unspecified), the z-score was 0.67.
Under `CCOCC(=O)NCc1ccc2c(c1)cc(C)n2C` stands -0.69; under `CCC(C)n1[nH]c(=O)c2c(C)cc(C)nc21` (stereo unspecified), 0.11; under `O=C(Cn1c(-c2ccccn2)nc2ccccc21)NCCN1CCOCC1`, 0.41.
Under `CCNC(=O)N1CCNC(=O)C1CC(=O)Nc1ccc(C(=O)OCC)cc1` (stereo unspecified) stands -0.78; under `CCCOc1ccc(Cn2c(O)cc(=O)[nH]c2=O)cc1`, 0.4.
Take `CC(=O)N1CSCC1C(=O)O` (stereo unspecified): the z-score was -5.15 (active).
To `CCCC(=O)Nc1cccc(-c2cn3ccsc3n2)c1` belongs -1.1; to `Cc1cc2cc(CN(Cc3cccs3)Cc3nnnn3CC3CCCO3)c(=O)[nH]c2cc1C` (stereo unspecified), -0.04.
On to `O=C1Nc2ccccc2C12Nc1ccccc1S2` (stereo unspecified), for which the z-score is -0.84.
Under `Clc1ccc(Cc2nn3c(-c4ccncc4)nnc3s2)cc1` stands 0.04; under `COc1ccc(NC(=O)CN(C)S(=O)(=O)c2ccccc2)cc1OC`, -0.74; under `Cc1cccc(N2CC(C)Cn3c2nc2c3c(=O)n(CC(=O)OCc3ccccc3)c(=O)n2C)c1` (stereo unspecified), -0.58.
Under `Cc1cc(N2C(=O)C(=O)/C(=C(/O)c3ccc(Cl)cc3)C2c2cccc(Br)c2)no1` (stereo unspecified) stands 0.05; under `O=c1c2c(nc3n1CCCCC3)sc1c(O)cccc12`, -0.99.
